Source: PubChem BioAssay
FECH inh: blocks human mitochondrial ferrochelatase activity; actives 3.3% (n = 20,000); AID 1671448; purified FECH, Ni-mesoporphyrin absorbance 550 nm; P22830; calls only at 10 µM (by protocol);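 active = enzyme reaction rate more than 3 SD below the solvent-only control wells on the same plate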;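 also: lower slope than DMSO wells means FECH inhibition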
Target sequence (P22830 whole entry, looked up): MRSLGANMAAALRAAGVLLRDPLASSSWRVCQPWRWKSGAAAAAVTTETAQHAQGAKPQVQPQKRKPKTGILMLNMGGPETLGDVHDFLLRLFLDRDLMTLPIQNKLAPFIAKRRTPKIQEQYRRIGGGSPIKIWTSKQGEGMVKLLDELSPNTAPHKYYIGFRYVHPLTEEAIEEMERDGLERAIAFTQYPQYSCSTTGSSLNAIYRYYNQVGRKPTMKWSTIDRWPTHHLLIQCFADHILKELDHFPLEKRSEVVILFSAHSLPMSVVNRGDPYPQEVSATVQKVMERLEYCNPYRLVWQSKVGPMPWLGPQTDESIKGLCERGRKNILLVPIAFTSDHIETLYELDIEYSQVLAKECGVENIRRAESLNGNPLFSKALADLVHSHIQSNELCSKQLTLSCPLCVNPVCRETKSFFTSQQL
Numbers without * were called inactive; i = inactive; + = active, no number. The full list was thinned out, with hits kept by preference.

SMILES | FECH inh
CCCc1nc2nc[nH]n2c(=O)c1NC(=O)Nc1ccc(Br)c(C)c1 | +
Cc1cc(NC(=O)c2c(F)cccc2F)n(-c2ncnc3c2cnn3-c2cccc(Cl)c2)n1 | i
Cc1cc(C)nc(NCCCn2nccc2C2CC2)n1 | i
COc1ccc(Cl)cc1NCc1cc(=O)n2[nH]c(NCc3ccc(F)cc3)nc2n1 | i
Cc1cccc(NC(=O)CN2CCCN(Cc3ccccc3)S2(=O)=O)c1 | i
COc1ccc2cc(C3CN(CCCn4cccn4)CCO3)ccc2c1 (centres undefined) | i
CCCc1cc(Sc2ccc(NS(=O)(=O)c3ccc(F)cc3)cc2)n2ncnc2n1 | i
CCS(=O)(=O)N1CCN(c2cc(-c3cccc(C)c3)ncn2)CC1 | +
CC(C)n1cnc2nc(CSc3ccccc3NC(=O)c3cccc(F)c3)cc(=O)n21 | +
CC(NC(=O)C1(N(C)CCc2ccccc2)Cc2ccccc2C1)c1nn[nH]n1 (centres undefined) | i
Cc1ncc(-c2c(-c3ccccc3)ncn2CCCOc2cccnc2)[nH]1 | i
COCCCNC(=O)c1ccc(Cn2c(=O)c3cc(OC)c(OC)cc3n(CC(N)=O)c2=O)cc1 | i
COc1cccc(Cc2nc(-c3ccc4c(c3)Sc3ccccc3C(=O)N4C)no2)c1 | i
Cc1ccc(S(=O)(=O)NCc2nc3cccnc3n2C2CC2)cc1 | i
O=c1c2c(nc3nc(CNc4ccc(Br)cc4)[nH]n13)CCC2 | +
Cc1ccc(C(=O)Nc2ccccc2SCc2cc(=O)n3c(ncn3C(C)C)n2)cc1F | i
COc1ccc(NC(=O)CN2CCN(Cc3ccccc3C)S2(=O)=O)cc1 | i
COc1ccc(Nc2nc(N3CCN(C)CC3)nc3c2cnn3-c2ccccc2)cc1 | i
O=C(CN1c2ccc(Br)cc2-c2ccccc2S1(=O)=O)NCCN1CCOCC1 | i
CCOc1ccc(-c2nc(C(N)=O)c3c(n2)n(-c2ccc(C)c(C)c2)c(=O)n3Cc2ccccc2)cc1 | i
Cc1nc2nc(-c3ccccc3)nn2c(Sc2ccccc2NC(=O)c2ccccc2F)c1C | i
COC(C)c1cccc(-c2ncccc2Cl)c1 (centres undefined) | i
CCCCOCC(=O)N1Cc2cnc(CC)nc2C1 | i
CC(=O)Nc1ccc(CN2CC[C@@H](c3sccc3C)[C@H](O)C2)cc1 | i
Cc1ccc(NC(=O)CN2CCCN(Cc3ccc(Cl)cc3)S2(=O)=O)cc1 | i
SMILES | FECH inh
Cc1cccc(CN2CCN(CC(=O)Nc3ccc(F)cc3)S2(=O)=O)c1 | +
Cc1ccccc1NC(=O)CCNC(=O)COc1c(C)ccc(C)c1C | i
Cc1ccsc1CCNC(=O)C1CCCN1c1nnc(N2CCCC2=O)s1 (centres undefined) | i
Cc1ccc(OCc2cc(=O)n3oc(C)cc3n2)c(NC(=O)c2ccc(F)cc2)c1 | i
COc1ccc(C2C=C(c3ccccc3)Nc3nc(NC(=O)c4ccc(Cl)cc4)nn32)cc1 (centres undefined) | i
O=C(C1CCOCC1)N1C[C@H](O)[C@@H](N2CCN(c3ccccn3)CC2)C1 | i
CCCc1c(C)nc2ncnn2c1Sc1ccc(NC(=O)c2ccc(C)cc2)cc1 | i
CC(C)(C)c1ccc(CN2C(=O)N(c3cc(F)ccc3F)S(=O)(=O)c3ccccc32)cc1 | i
Cc1[nH]c2c(CN3CCC(N)(C(=O)O)C3)cccc2c1C (centres undefined) | i
Cc1ccc(NS(=O)(=O)c2ccc3c(c2)CCN3C(=O)CCC(=O)N2CCOCC2)c(C)c1 | i
Cc1cc(C(=O)N2CC(c3ccncc3)C2)n[nH]1 | i
Cc1cc(C(=O)N[C@@H]2C[C@H]3C(=O)NCC(=O)N3C2)c2ccc(C)c(C)c2n1 | i
Cc1ccc(NC(=O)N2CCC(n3cnc4cccnc43)CC2)c(Cl)c1 | i
O=S(=O)(NCCn1c(-c2ccccc2)nc2cccnc21)c1ccccc1 | i
CC(=O)Nc1cccc(NC(=O)c2nc3ccccc3n(C)c2=O)c1 | +
Cc1ccc(Nc2nc(NCCN(C)C)nc3c2cnn3-c2ccccc2)cc1 | i
COCc1cc(CNC(=O)c2cn3cc(Cl)ccc3n2)[nH]n1 | i
Cn1c(=O)n(CC(=O)NC2CC2)c(=O)c2cnc(-c3ccccc3)nc21 | i
CCc1c(C)nc2ncnn2c1Sc1ccc(NC(=O)Nc2ccccc2OC)cc1 | i
O=C(CN1c2ccc(F)cc2-c2ccccc2S1(=O)=O)NCCN1CCOCC1 | i
Cc1cccc(OCC(=O)Nc2cc(N3CCCS3(=O)=O)ccc2C)c1 | +
O=c1cc(CN2CCc3ccccc3C2)nc2nc(NCc3ccccc3)[nH]n12 | i
Cc1c(Cl)cccc1NC(=O)CN1CCCN(Cc2ccccc2Cl)S1(=O)=O | +
Cc1ccc(NCc2cc(=O)n3[nH]c(NCc4ccc(F)cc4)nc3n2)cc1Cl | i
c1coc(-c2ncc(-c3nccn3CCSc3cn[nH]n3)cn2)c1 | i
SMILES | FECH inh
COc1ccccc1NC(=O)Nc1nc(CC(=O)N2c3ccccc3CC2C)cs1 (centres undefined) | i
CCOc1ccc(S(=O)(=O)Nc2ccc(Sc3c(CC)c(C)nc4ncnn34)cc2)cc1 | i
Cc1ccc(F)c(NC(=O)CCC(=O)N(Cc2sccc2C)C2CC2)c1 | i
COc1cccc(NC(=O)CN2CCCN(Cc3cccc(C)c3)S2(=O)=O)c1 | +
COc1ccc(Cl)cc1NCc1cc(=O)n2[nH]c(-c3ccccc3C)nc2n1 | i
CCN(CC)S(=O)(=O)N1CCC(C(=O)Nc2cccc(CCc3nc4ccccc4n3C)c2)CC1 | +
CCOc1ccc(CNC(=O)CN2C(=O)CN(C)C(=O)c3ccccc32)cc1OC | i
CCN1C(SCC(=O)Nc2cc(C)ccc2OC)=NS(=O)(=O)c2ccccc21 | +
Cc1ccn2c(=O)cc(CN3CCOC(CCCC(C)C)C3)nc2c1 (centres undefined) | i
O=C(Nc1ccccc1)C1CCN(c2ncnc3c2nc2n3CCCCC2)CC1 | i
CCc1ccc(NC(=O)CN2CCN(Cc3ccc(F)cc3Cl)S2(=O)=O)cc1 | i
COc1ccc(CNc2nc3nc(CN4CCC(C)CC4)cc(=O)n3[nH]2)cc1 | i
CCC(c1n[nH]c(CCc2ccccc2)n1)n1cccn1 (centres undefined) | i
CCC(C)NC(=O)c1ccc(CN2C(=O)CCn3nc(-c4ccccc4)cc32)cc1 (centres undefined) | i
CCCNC(=O)c1ccccc1NC(=O)CN1c2ccc(C(C)C)cc2-c2ccccc2S1(=O)=O | i
CN(C)c1cncc(-c2cc(O)cc(CCC3CCCCN3)c2)n1 (centres undefined) | i
O=C(NS(=O)(=O)c1ccccc1)N1CCC2(CCNCC2)C1 | i
Cc1nc(C(N)=O)c2c(n1)n(-c1ccc(F)cc1)c(=O)n2C | i
CCn1c(=O)n(Cc2ccncc2)c(=O)c2cnc(-c3ccc(OC)cc3)nc21 | +
CCc1cc(Sc2ccccc2NC(=O)c2cc(OC)cc(OC)c2)n2nc(C)nc2n1 | i
CCCn1cnc2nc(CSc3ccccc3NC(=O)c3cccc(Br)c3)cc(=O)n21 | +
Cc1ccc(NC(=O)CN2C(=O)CN(C)C(=O)c3ccccc32)cc1C | i
CCOc1ccccc1-c1nc(CSc2nc(C)c(CC)c(=O)[nH]2)c(C)o1 | i
